Measured potencies and affinities stand elsewhere. Calls of active or inactive are those of the source.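 Rule for the calls: active = compounds lowering cell ATP signal with a fitted half-effect dose at most twice the top valid dose; inconclusive = flat curve with 30 to 70% signal loss, or bad fit; inactive = wrong direction, flat within 30%, or weaker than limit.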
assay: HEK293 cell cytotoxicity, dose response, cytotoxicity control, cherry-picks, set 5 (AID 1053117); conditions: HEK293T viability, CellTiter-Glo ATP luminescence, 72 h; series mostly up to 26 µM;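 note: more negative means greater loss of ATP signal and more cytotoxicity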

Row | Structure (SMILES) | outcome
1 | CN1c2ccc(-c3ccccc3)cc2[C@@H]2[C@@H](CCN2C(=O)CN2CCOCC2)[C@@H]1CO | inactive
2 | C[C@H]1CN([C@@H](C)CO)C(=O)c2cc(-c3ccccc3)cnc2O[C@H]1CN(C)Cc1ccccc1 | inactive
3 | O=S(=O)(c1ccccc1F)N1CC[C@@H]2[C@H]1c1cc(-c3cccc(F)c3)ccc1N[C@@H]2CO | inactive
4 | Cn1cc([N+](=O)[O-])c(C(=O)Nc2cc(Oc3ccccc3)cc([N+](=O)[O-])c2)n1 | inactive
5 | COc1ccc(CCNC(=O)C2CCN(Cc3nc(-c4ccccc4F)oc3C)CC2)cc1OC | inactive
6 | Cc1ccccc1S(=O)(=O)N1CC[C@H]2[C@H](CO)Nc3ccc(-c4ccc(C#N)cc4)cc3[C@H]21 | inactive
7 | O=C(Nc1ccccc1F)N1C[C@@H]2[C@H](c3ccccc31)[C@H](CO)N2C(=O)C1CCOCC1 | inactive
8 | CCOC(=O)c1nnn(-c2ccc(OC)cc2)c1N | inactive
9 | CCOC(=O)c1cnc(SCc2nc(N)nc(Nc3ccc(OC)cc3)n2)nc1N | inactive
10 | C[C@H](O)C#Cc1ccc2c(c1)O[C@@H](CN(C)C)[C@H](C)CN([C@@H](C)CO)S2(=O)=O | inactive
11 | Cc1ccn2cc(-c3ccc(NC(=O)c4ccco4)cc3)nc2c1 | inactive
12 | C[C@@H](O)C#Cc1ccc2c(c1)O[C@@H](CN(C)C)[C@@H](C)CN([C@@H](C)CO)S2(=O)=O | inactive
13 | CCOC(=O)C1=C(C)Nc2nc3ccccc3n2C1c1ccncc1 (stereo not given) | inactive
14 | COC(=O)C[C@H]1CC[C@@H]2[C@@H](COc3ccc(NC(=O)Cc4cccs4)cc3C(=O)N2C)O1 | inactive
15 | CCN1CCN(C(c2ccccc2)c2nnnn2Cc2ccccc2)CC1 (stereo not given) | inactive
16 | C[C@@H]1CN([C@@H](C)CO)C(=O)c2cc(-c3ccccc3)cnc2O[C@@H]1CN(C)C(=O)c1cccc(F)c1 | inactive
17 | CCN(Cc1ccncc1)C(=O)c1ccc2c(c1)S(=O)(=O)c1ccccc1C2=O | inactive
18 | O=C(CN1CCCC1)Nc1ccc(Oc2ccc(NC(=O)CN3CCCC3)cc2)cc1 | inactive
19 | C[C@H](CO)N1C[C@H](C)[C@H](CN(C)Cc2ccccc2)Oc2ncc(-c3ccccc3)cc2C1=O | inactive
20 | COc1ccccc1N(CC(=O)N(CC(C)C)CC(C)C)S(=O)(=O)c1cccs1 | inactive
